# Assays:
# Test in all cases: DAPPL (digital affinity profiling via proximity ligation, sequencing); 10 mM Tris-HCl pH 7.5, 50 mM NaCl, 1 mM DTT, 4% glycerol, room temperature, 30 min; GST-TFs on glutathione beads, 16-mer random dsDNA library, 0.1% formaldehyde crosslink after washing; high values mean tight binding
# Conditions in all cases: protein: recombinant; tags: N-terminal GST; dsDNA, one strand shown
# [1] = biological target: T1, FLI1 (Homo sapiens, UniProt Q01543 1-452)
# T1 sequence: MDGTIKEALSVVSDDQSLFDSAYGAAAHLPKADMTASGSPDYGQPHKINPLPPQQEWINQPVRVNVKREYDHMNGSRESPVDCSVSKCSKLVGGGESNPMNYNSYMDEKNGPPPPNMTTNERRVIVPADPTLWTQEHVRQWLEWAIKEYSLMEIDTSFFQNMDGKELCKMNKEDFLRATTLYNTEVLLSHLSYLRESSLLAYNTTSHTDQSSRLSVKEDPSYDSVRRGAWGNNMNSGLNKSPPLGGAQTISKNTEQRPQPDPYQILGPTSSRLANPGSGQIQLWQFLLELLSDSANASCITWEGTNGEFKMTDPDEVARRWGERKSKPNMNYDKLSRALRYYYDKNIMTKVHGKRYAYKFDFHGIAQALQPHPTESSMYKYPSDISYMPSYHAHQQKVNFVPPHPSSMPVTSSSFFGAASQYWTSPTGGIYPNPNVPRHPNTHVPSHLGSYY
# Procedure, shortened: (§1)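 GST fusions of human transcription factors were expressed in yeast and captured with glutathione beads. Once given DNA barcodes and pooled alongside a tag-only sample, they were incubated for 30 min at room temperature with 200 nmole of a random double-stranded 16-mer DNA library in Tris/NaCl/DTT/glycerol buffer, then washed, crosslinked (0.1% formaldehyde), proximity-ligated, PCR-amplified and sequenced on an Illumina NextSeq500. The binding signal of each hexamer is its read frequency for a factor divided by its frequency for the tag-only sample.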
# [2] = biological target: T2, ELK1 (Homo sapiens, UniProt P19419 1-428)
# T2 sequence: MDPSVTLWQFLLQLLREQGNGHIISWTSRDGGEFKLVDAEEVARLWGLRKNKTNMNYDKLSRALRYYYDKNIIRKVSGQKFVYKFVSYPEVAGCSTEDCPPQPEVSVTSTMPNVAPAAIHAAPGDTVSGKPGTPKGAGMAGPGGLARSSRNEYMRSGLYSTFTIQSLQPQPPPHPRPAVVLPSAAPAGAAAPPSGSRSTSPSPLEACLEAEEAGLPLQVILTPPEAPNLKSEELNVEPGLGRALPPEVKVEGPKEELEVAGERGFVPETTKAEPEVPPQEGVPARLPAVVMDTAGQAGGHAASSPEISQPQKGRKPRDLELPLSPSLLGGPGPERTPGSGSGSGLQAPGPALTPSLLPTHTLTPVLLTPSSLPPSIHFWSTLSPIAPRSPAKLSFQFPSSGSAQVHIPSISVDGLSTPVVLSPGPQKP
# Procedure, shortened: as §1
# [3] = biological target: T3, GABPA (Homo sapiens, UniProt Q06546 1-454)
# T3 sequence: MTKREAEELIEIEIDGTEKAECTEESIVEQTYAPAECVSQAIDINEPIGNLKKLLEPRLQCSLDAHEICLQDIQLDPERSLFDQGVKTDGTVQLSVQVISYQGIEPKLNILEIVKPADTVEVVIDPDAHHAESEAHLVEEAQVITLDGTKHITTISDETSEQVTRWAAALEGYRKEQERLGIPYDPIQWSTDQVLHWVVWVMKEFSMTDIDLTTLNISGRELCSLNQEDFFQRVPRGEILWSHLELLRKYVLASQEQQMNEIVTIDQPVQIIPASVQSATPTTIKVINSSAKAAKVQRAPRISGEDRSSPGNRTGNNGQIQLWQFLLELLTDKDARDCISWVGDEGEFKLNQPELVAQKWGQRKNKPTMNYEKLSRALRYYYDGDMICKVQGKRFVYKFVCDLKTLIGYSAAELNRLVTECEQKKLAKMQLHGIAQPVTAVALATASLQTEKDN
# Procedure, shortened: as §1
# [4] = biological target: T4, ERG (Homo sapiens, UniProt P11308 1-479)
# T4 sequence: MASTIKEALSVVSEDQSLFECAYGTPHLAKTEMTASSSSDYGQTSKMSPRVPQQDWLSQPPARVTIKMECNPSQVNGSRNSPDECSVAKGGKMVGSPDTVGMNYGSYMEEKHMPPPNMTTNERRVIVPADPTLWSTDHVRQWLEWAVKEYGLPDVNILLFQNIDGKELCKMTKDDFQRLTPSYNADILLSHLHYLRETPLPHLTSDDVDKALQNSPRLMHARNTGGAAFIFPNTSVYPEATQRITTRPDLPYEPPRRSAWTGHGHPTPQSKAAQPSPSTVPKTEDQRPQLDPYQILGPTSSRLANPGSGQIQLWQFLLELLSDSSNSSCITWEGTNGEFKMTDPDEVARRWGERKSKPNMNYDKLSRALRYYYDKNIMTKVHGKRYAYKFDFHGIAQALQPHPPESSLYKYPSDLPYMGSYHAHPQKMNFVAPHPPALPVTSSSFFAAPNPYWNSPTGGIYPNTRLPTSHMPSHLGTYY
# Procedure, shortened: as §1
# [5] = biological target: ELF1 (Homo sapiens, UniProt P32519 1-619)
# Procedure, shortened: as §1
# [6] = biological target: T5, EHF (Homo sapiens, UniProt Q9NZC4 1-300)
# T5 sequence: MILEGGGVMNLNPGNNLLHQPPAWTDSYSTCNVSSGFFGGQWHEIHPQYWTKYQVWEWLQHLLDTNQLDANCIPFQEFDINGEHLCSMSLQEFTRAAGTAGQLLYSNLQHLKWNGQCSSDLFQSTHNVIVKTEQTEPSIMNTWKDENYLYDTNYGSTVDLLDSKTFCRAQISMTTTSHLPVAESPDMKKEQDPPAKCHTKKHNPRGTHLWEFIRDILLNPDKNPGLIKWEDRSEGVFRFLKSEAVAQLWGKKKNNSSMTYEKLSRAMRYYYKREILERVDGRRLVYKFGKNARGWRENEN
# Procedure, shortened: as §1
# [7] = biological target: SPI1 (Homo sapiens, UniProt P17947 1-270)
# Procedure, shortened: as §1
# [8] = biological target: SPIB (Homo sapiens, UniProt Q01892 1-262)
# Procedure, shortened: as §1
# [9] = biological target: T6, ELK3 (Homo sapiens, UniProt P41970 1-407)
# T6 sequence: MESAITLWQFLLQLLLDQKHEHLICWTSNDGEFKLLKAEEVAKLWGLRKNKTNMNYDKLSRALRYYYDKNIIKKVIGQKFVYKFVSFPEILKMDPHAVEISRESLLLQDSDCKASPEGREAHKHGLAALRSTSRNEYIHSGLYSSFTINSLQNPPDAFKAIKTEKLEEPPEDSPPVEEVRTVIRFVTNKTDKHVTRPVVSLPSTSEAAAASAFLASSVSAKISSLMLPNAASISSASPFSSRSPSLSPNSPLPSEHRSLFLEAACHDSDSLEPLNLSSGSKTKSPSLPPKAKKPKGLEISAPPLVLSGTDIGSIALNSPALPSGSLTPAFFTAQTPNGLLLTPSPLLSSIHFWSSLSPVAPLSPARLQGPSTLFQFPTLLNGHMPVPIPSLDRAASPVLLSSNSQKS
# Procedure, shortened: as §1
# ELF1, sequence (P32519 whole entry): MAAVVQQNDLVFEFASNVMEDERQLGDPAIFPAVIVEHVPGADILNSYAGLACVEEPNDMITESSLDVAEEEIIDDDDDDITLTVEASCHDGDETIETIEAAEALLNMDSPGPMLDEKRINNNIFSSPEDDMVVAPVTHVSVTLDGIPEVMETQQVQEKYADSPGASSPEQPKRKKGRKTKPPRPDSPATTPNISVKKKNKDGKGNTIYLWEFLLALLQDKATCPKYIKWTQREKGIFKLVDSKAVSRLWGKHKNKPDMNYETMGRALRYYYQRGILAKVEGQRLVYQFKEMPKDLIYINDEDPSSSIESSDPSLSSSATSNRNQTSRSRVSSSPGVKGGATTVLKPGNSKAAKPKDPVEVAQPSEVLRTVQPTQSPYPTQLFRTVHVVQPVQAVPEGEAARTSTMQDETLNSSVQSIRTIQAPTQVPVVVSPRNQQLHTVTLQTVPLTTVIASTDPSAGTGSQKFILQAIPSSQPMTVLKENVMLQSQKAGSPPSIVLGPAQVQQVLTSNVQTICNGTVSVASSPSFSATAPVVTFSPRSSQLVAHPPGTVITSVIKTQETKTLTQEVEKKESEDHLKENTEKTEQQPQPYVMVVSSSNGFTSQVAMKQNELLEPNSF
# SPIB, sequence (Q01892 whole entry): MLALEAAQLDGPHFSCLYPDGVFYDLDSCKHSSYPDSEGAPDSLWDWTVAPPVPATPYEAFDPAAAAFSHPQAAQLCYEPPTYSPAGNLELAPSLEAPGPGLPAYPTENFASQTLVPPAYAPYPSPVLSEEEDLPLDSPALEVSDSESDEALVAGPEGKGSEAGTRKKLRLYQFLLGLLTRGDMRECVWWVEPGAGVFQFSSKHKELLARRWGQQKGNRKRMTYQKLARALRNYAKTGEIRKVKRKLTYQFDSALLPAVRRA
sequence,measurement,setting,value
AGAAAT,binding signal,[1],"1.05 fold enrichment (6-mer frequency, TF over GST control)"
same,binding signal,[2],"1.13 fold enrichment (6-mer frequency, TF over GST control)"
same,binding signal,[3],"1.17 fold enrichment (6-mer frequency, TF over GST control)"
same,binding signal,[4],"1.1 fold enrichment (6-mer frequency, TF over GST control)"
same,binding signal,[5],"1.15 fold enrichment (6-mer frequency, TF over GST control)"
same,binding signal,[6],"1.16 fold enrichment (6-mer frequency, TF over GST control)"
same,binding signal,[7],"1.16 fold enrichment (6-mer frequency, TF over GST control)"
same,binding signal,[8],"1.11 fold enrichment (6-mer frequency, TF over GST control)"
same,binding signal,[9],"1.2 fold enrichment (6-mer frequency, TF over GST control)"
